Screening results from PubChem.
Only a selection was taken, and hits are over-represented in it overall.
Dicer inh: blocks human Dicer maturation of pre-miR-21; cat-ELCCA pre-miR-21 Dicer processing, chemiluminescence; stronger effect = higher value; z-score at 25 µM; hit rate 6% among 47,000; AID 1347074; in the data active = z-score above about 3, passing the limit was not always enough;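 note: plate controls were vehicle for no effect and no enzyme for full effect; higher signal means more uncleaved substrate so more Dicer inhibition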
Active calls of the source: *.

For CCOC(=O)c1sc(=S)n(-c2cc(C)ccc2C)c1N the results were Dicer inh 5.2*.
CCS(=O)(=O)c1nc2ccccc2n1CC(N)=O was read as Dicer inh 1.6.
For Cc1ccc(C)n1-c1sccc1C(=O)O the results were Dicer inh 2.6.
`Cc1cc(NS(=O)(=O)c2ccc(Cl)cc2)no1` gave Dicer inh 0.21.
`CC(C)(O)C#Cc1ccc(/C=N/Nc2c(Cl)cc(Cl)cc2Cl)cc1` gave Dicer inh 2.5.
Screening COc1ccc(NC(=O)OC(C)C)cc1 returned Dicer inh 3.5*.
Clc1ccccc1N/N=C/Cc1nnnn1-c1ccccc1 was read as Dicer inh 0.48.
Screening CCOC(=O)NNC(=O)NCCCc1ccc2ccc3cccc4ccc1c2c34 returned Dicer inh 2.3.
Screening C=CCOc1ccc(/C(O)=C2/C(=O)C(=O)N(CCCN(C)C)C23C(=O)N(C)c2ccccc23)cc1C (stereo unspecified) returned Dicer inh 2.5.
`CCOC(=O)c1c(NC(C)=O)sc2c(OC(C)=O)c(Br)ccc12` gave Dicer inh 1.3.
O=C(O)CCCN1Cc2ccccc2C1 was read as Dicer inh 1.3.
`O=C(O)c1ccc(N2C(=O)CCC2=O)cc1` gave Dicer inh 4.8*.
`CN(C)c1ccc(C=C2C(=O)N(c3ccccc3)C(=O)N(c3ccccc3)C2=O)cc1` gave Dicer inh 1.6.
Screening Cc1csc(NC(=O)c2ccco2)c1C(=O)c1ccccc1 returned Dicer inh 0.11.
`CSc1nnc(SCc2nc(-c3ccc([N+](=O)[O-])cc3)cs2)s1` gave Dicer inh 0.44.
`CS/C(N)=N\C(=S)Nc1cccc(Cl)c1` gave Dicer inh 7.8.
For COC(=O)c1cc(S(=O)(=O)NCC2CN(Cc3ccccc3)CN(Cc3ccccc3)C2)oc1C the results were Dicer inh 2.3.
CC(C)CSc1nnc2[nH]c(=O)cc(N)n12 was read as Dicer inh 2.4.
For Cc1ccc(N2C(=O)CC(N3CCN(c4ncccn4)CC3)C2=O)cc1Cl (stereo unspecified) the results were Dicer inh 0.28.
For Nc1ncnc2nc(SCc3ccc4nsnc4c3)[nH]c12 the results were Dicer inh -2.
For COc1ccc(NC(=S)NNC(=O)c2nc3ccccc3c(=O)[nH]2)cc1 the results were Dicer inh 0.33.
Cc1ccc(OCC(O)Cn2cnc3cc(C)c(C)cc32)cc1 (stereo unspecified) was read as Dicer inh 0.56.
CCOC(=O)CSc1nnnn1-c1ccccc1 was read as Dicer inh 3.7*.
Screening COC(=O)C1=C(C)NC2=C(C(=O)CC(c3ccccc3)C2)C1c1ccccc1OC(C)C (stereo unspecified) returned Dicer inh 0.57.
Screening O=C1N(c2ccc(C(F)(F)F)cc2)C(=Nc2ccc(C(F)(F)F)cc2)SC12CC2 returned Dicer inh 0.7.
COc1cc(/C=N/NC(=S)Nc2ccccc2OC)ccc1O was read as Dicer inh 5.1*.
O=C1CC(/C=C/c2ccccc2)(Nc2ccc(S(=O)(=O)N3CCCC3)cc2)C(=O)N1C1CCCCC1 (stereo unspecified) was read as Dicer inh -0.57.
`Cc1ccc(-c2nc(NC(=O)COc3ccc(Cl)cc3Cl)sc2C)cc1Cl` gave Dicer inh 2.1.
For Cn1c(=O)c2c(nc(NCCc3ccc(O)cc3)n2C)n(C)c1=O the results were Dicer inh -1.2.
`COc1ccc(OC)c(C2C(C(=O)OCC(C)C)=C(C)NC3=C2C(=O)CC(c2cccs2)C3)c1` (stereo unspecified) gave Dicer inh 3.1*.
Screening CCCc1nnc(N2C(=O)c3oc4ccc(F)cc4c(=O)c3C2c2ccc(OCC)c(OC)c2)s1 (stereo unspecified) returned Dicer inh 0.19.
`CCCCNC(=O)c1cccc2c1-c1ccccc1C2=O` gave Dicer inh 2.5.
`O=C(O)c1cccc2c1NC(c1ccc(Br)cc1)C1CC=CC21` (stereo unspecified) gave Dicer inh -0.72.
`CC1CCCCC1N1CN=C(Nc2nc3ccccc3s2)NC1` (stereo unspecified) gave Dicer inh 3.8*.
CN(C)/C=N/NC(=O)COc1ccc(SC(F)(F)F)cc1 was read as Dicer inh -0.56.
Screening Cc1cc(=O)oc2c1c(C(F)(F)F)nn2C returned Dicer inh -1.9.
For Cc1ccc(C2CC(C(F)(F)F)n3ncc(C(=O)N(C)Cc4c(C)nn(C)c4C)c3N2)cc1 (stereo unspecified) the results were Dicer inh -0.67.
`CCc1nnc(NC(=O)c2ccccc2O)s1` gave Dicer inh 4.2*.
CCCOc1ccc(C2c3c(oc4ccccc4c3=O)C(=O)N2c2ccccn2)cc1OCC (stereo unspecified) was read as Dicer inh 4.4*.
Screening O=C(Nc1ccc(Br)cc1C(F)(F)F)C(F)(F)F returned Dicer inh -1.1.
CC1=C(C(=O)OC2CCCC2)C(c2cccc(C)c2)C2=C(CCCC2=O)N1 (stereo unspecified) was read as Dicer inh -2.
For Cc1ccc2ccc(C(Nc3ccccn3)c3ccc(F)cc3)c(O)c2n1 (stereo unspecified) the results were Dicer inh 5.6.
`CCOC(=O)C(=NNc1ccc(OC)cc1[N+](=O)[O-])C(=O)OCC` gave Dicer inh -0.83.
Screening CCc1ccc(-c2ncnn2-c2ccc(Cl)cc2)cc1 returned Dicer inh 3.2*.
O=C1CSC2=NC3=C(CCc4ccccc43)C(c3ccccc3Cl)N12 (stereo unspecified) was read as Dicer inh -0.74.
CC(=O)Cn1cnc2c(sc3nc(C)cc(C)c32)c1=O was read as Dicer inh 0.8.
`FC(F)(F)c1cccc(NNC(=S)Nc2ccccc2)c1` gave Dicer inh -0.98.
Screening COc1cc(C(=O)O)cc(Br)c1OC returned Dicer inh 0.34.
For Cc1nc(Nc2ncc3c(n2)CC(c2ccccc2)CC3=O)nc2ccccc12 (stereo unspecified) the results were Dicer inh 1.3.
For Cc1cc2nc(NC3=NCN(Cc4ccco4)CN3)nc(C)c2cc1C the results were Dicer inh 3.
For O=c1cc(-c2cc3ccccc3o2)oc2ccccc12 the results were Dicer inh -1.6.
`Cc1ccc2ncnc(Oc3ncccc3N)c2c1` gave Dicer inh 1.2.
For CCOc1nc(-c2ccc(C)cc2)ccc1-c1noc(-c2ccncc2)n1 the results were Dicer inh 0.16.
Screening O=C1Cc2ccccc2C(c2ccccc2)N1 (stereo unspecified) returned Dicer inh 0.47.
For O=C(CCSc1nnc(NC(=O)Cn2c(=O)sc3ccccc32)s1)Nc1ccccc1 the results were Dicer inh 2.3.
For CCCCSC1=C(C#N)C(=O)NC(c2ccc(OC)cc2OC)S1 (stereo unspecified) the results were Dicer inh 1.3.
Screening OC(C#CCN1CCOCC1)c1cccs1 (stereo unspecified) returned Dicer inh 4*.
Screening CC(C)(C)c1ccc(-c2nc(NC(=O)CSc3ncn[nH]3)ns2)cc1 returned Dicer inh 7.1*.
`Cc1cc(Nc2ccccc2Cl)c2ccccc2n1` gave Dicer inh -0.1.
CC(C)(Cc1nc2ccccc2[nH]1)C(=O)O was read as Dicer inh -1.3.
`O=C1OC(COc2ccccc2)CN1c1ccccc1` (stereo unspecified) gave Dicer inh 3.4*.
For CC(C)(C)NC(=O)c1nn2c(c1Br)NC(c1ccccc1)CC2C(F)(F)F (stereo unspecified) the results were Dicer inh -0.07.
For CCOC(=O)C(NC(=O)c1ccccc1Cl)(Nc1cc(C)ccn1)C(F)(F)F (stereo unspecified) the results were Dicer inh -0.24.
